Measurements reported in PubChem BioAssay (Tox21).
Results filed as inconclusive are left out. Active and inactive are the calls of the source. Unless noted, calls follow the shape of the dose curve; as a rule, active = well fitted curve in the direction sought with a large enough effect in the repeat runs; inconclusive = weak or mixed curves; inactive = no such curve, though single readings can be large; an effect the other way counts as inactive or inconclusive. Positions of bridges follow the written chain, without caps; N, C: chain ends. Non-standard residues stand in square brackets, D forms with d. Residues, ends and D or L forms follow the SMILES beside them. *: point of attachment. X2 = CC[C@H](C)CCCCC(=O)*; Dab = NCC[C@H](N)C(=O)O

How the values were obtained:
[1] = qHTS assay for small molecule agonists of the p53 signaling pathway (AID 651631; calls by dose curve; also: nearly all actives have a fitted effect of over 15% in size; also: potency is read from the fitted curve at half-maximal effect); settings: HCT-116 p53RE-bla reporter, beta-lactamase FRET ratio, 16 h; series mostly up to 73.3 µM
How it was run: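 Stably transfected HCT-116 cells (beta-lactamase behind p53 response elements) get compounds after a 5 h settling period; 16 h later at 37 °C, FRET substrate is loaded and fluorescence read after 2 h.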

[2] = qHTS assay to test for compound auto fluorescence at 590 nm (red) in HepG2 cells (AID 720674); settings: HepG2 autofluorescence, red 540/590 nm, 1 h; series mostly up to 46 µM
How it was run: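 Rose Bengal sodium served as the red fluorophore standard. HepG2 monolayers (overnight attachment, MEM with 10% FBS) were exposed to test compounds for 1 hr at 37 C and read at Ex 540/Em 590 nm.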

[3] = qHTS assay to test for compound auto fluorescence at 535 nm (green) in HepG2 cells (AID 720675); settings: green autofluorescence 485/535 nm, 1 h; series mostly up to 46 µM
[4] = qHTS assay to test for compound auto fluorescence at 460 nm (blue) in HEK293 cells (AID 720678); settings: blue autofluorescence 405/460 nm; series mostly up to 46 µM; also: potency is read from the fitted curve at half-maximal effect
How it was run: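 Blue read-out at excitation 405 nm and emission 460 nm follows overnight compound exposure of HEK293 cells at 37C in 5% CO2. Activity is given as auto fluorescence equivalency to triamterene.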

[5] = qHTS assay to test for compound auto fluorescence at 590 nm (red) in HEK293 cells (AID 720679); settings: red autofluorescence 540/590 nm; series mostly up to 46 µM
How it was run: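 Red channel, Ex/Em 540/590nm; signal expressed as equivalency to Rose Bengal sodium. HEK293, 2,000 cells/well, 10% dialyzed FBS; 23 nL compound pinned after 4-5 hr attachment; overnight 37C/5% CO2 before reading.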

[6] = qHTS assay for small molecules that induce genotoxicity in human embryonic kidney cells expressing luciferase-tagged ATAD5 - cell viability (AID 651634; calls by dose curve; also: nearly all actives have a fitted effect of over 25% in size; also: potency is read from the fitted curve at half-maximal effect); settings: HEK293T ATAD5-luc cells viability, CellTiter-Fluor, 15.5 h; series mostly up to 83.3 µM
How it was run: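 Here HEK293T cells with the ATAD5 luciferase reporter are incubated with test compounds for 15.5 hr, and cytotoxicity is then gauged by measuring protease activity in live cells using fluorescence.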

[7] = qHTS assay for small molecule disruptors of the mitochondrial membrane potential - cell viability (AID 720634; calls by dose curve;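 also: human HepG2 liver cancer cells; nearly all actives have a fitted effect of over 20% in size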); settings: HepG2 viability, ATP luminescence (CellTiter-Glo), 1 h; series mostly up to 83.2 µM
How it was run: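 Viability of HepG2 cells is scored from ATP content by luminescence; cells are exposed to compound for 1 hr at 37 C and 5% CO2, then dosed with m-MPI dye before the CellTiter-Glo reagent.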

[8] = qHTS assay for small molecule disruptors of the mitochondrial membrane potential (AID 720635); settings: HepG2 mitochondrial membrane potential, Mito-MPS dye ratio; series mostly up to 83.2 µM; also: potency is read from the fitted curve at half-maximal effect
How it was run: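 HepG2 cells (2,000/well) attached overnight at 37C, then took compound for 1 hr at 37C, 5% CO2. Mito-MPS dye was added for 30 min; fluorescence was read at 490/535 nm (monomers) and 540/590 nm (aggregates).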

[9] = qHTS assay for small molecules that induce genotoxicity in human embryonic kidney cells expressing luciferase-tagged ATAD5 (AID 651632); settings: HEK293T ATAD5-luciferase induction, 16 h; series mostly up to 83.3 µM; also: nearly all actives have a fitted effect of over 15% in size
How it was run: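 DMSO vehicle served as the control. HEK293T reporter cells, 16 hr at 37C, then 30 min Amplite at room temperature; ATAD5 induction is measured as luciferase activity.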

[10] = qHTS assay for small molecule agonists of the p53 signaling pathway - cell viability (AID 651633; calls by dose curve; also: nearly all actives have a fitted effect of over 30% in size; also: potency is read from the fitted curve at half-maximal effect); settings: p53RE-bla HCT-116 viability, ATP luminescence, 16 h; series mostly up to 83.3 µM
How it was run: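 p53RE-bla cells, seeded at 4,000 per well and rested 5 h at 37 C/5% CO2, received compounds in DMSO for 16 h at 37 C. CellTiter-Glo was then added, and luminescence was read after 30 min at room temperature to gauge cytotoxicity.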

Measured: Potency
Tags tell the direction and shape of the fitted curve or compound fluorescence and quenching.

CC1=C(/C=C/C(C)=C/C=C/C(C)=C/C=C/C=C(C)/C=C/C=C(C)/C=C/C2=C(C)C[C@@H](O)CC2(C)C)C(C)(C)C[C@H](O)C1
inactive: [2] | [3] | [4] | [5]
active: [1] 29.8 µM

N=C(N)c1ccc(OCCCOc2ccc(C(=N)N)cc2Br)c(Br)c1
inactive: [1] | [6] | [7] | [8] | [2] | [3] | [4] | [5]

CN[C@@H]1[C@H](O[C@H]2[C@H](O[C@H]3[C@H](O)[C@@H](O)[C@H](N=C(N)N)[C@@H](O)[C@@H]3N=C(N)N)O[C@@H](C)[C@]2(O)C=O)O[C@@H](CO)[C@H](O)[C@H]1O
inactive: [9] | [10] | [6] | [7] | [8] | [2] | [3] | [4]

C=C1CC[C@H](O)CC1=C/C=C1\CCC[C@]2(C)[C@@H]([C@H](C)CCCC(C)(C)O)CC[C@@H]12
inactive: [9] | [7] | [2] | [3] | [4] | [5]
active: [10] 11.9 µM | [6] 13.3 µM | [8] 5.31 µM

CC(=O)Oc1c(C)cc(OCC(O)CNC(C)C)c(C)c1C (stereo not drawn)
inactive: [1] | [6] | [7] | [8] | [2] | [3] | [4] | [5]

O=C(O)[C@H]1/C(=C/CO)O[C@@H]2CC(=O)N21
inactive: [9] | [10] | [6] | [7] | [8] | [2] | [3] | [4] | [5]

Cc1cc(/C=C/c2ccc3cc(N(C)C)ccc3[n+]2C)c(C)n1-c1ccccc1
active: [1] 9.02 µM | [10] 5.07 µM | [8] 1.43 µM
inactive: [7] | [3] | [4]

C[C@H](CCCC(C)(C)O)[C@H]1CC[C@H]2[C@@H]3CC=C4C[C@@H](O)CC[C@]4(C)[C@H]3CC[C@]12C
inactive: [9] | [10] | [6] | [7] | [8] | [2] | [3] | [4] | [5]

CC[C@H](C)CCCCC(=O)N[C@@H](CCN)C(=O)N[C@H](C(=O)N[C@@H](CCN)C(=O)N[C@H]1CCNC(=O)[C@@H]([C@H](C)O)NC(=O)[C@H](CCN)NC(=O)[C@H](CCN)NC(=O)[C@H](CC(C)C)NC(=O)[C@@H](CC(C)C)NC(=O)[C@H](CCN)NC1=O)[C@@H](C)O (X2-[Dab]T[Dab][Dab][Dab][dL]L[Dab][Dab][dT]; lactam 4-C)
inactive: [9] | [10] | [6] | [7] | [8] | [2] | [3] | [4] | [5]

COc1ccc(CNCC(O)COc2ccc3[nH]c(=O)ccc3c2)cc1OC (stereo not drawn)
inactive: [1] | [10] | [6] | [8] | [2] | [3] | [4] | [5]

O=C(O)C1=C(CSc2nnnn2CS(=O)(=O)O)CS[C@@H]2[C@H](NC(=O)[C@H](O)c3ccccc3)C(=O)N12
inactive: [9] | [10] | [6] | [7] | [8] | [2] | [3] | [4] | [5]

CC[C@H](C)CCCCC(=O)N[C@@H](CCN)C(=O)N[C@H](C(=O)N[C@@H](CCN)C(=O)N[C@H]1CCNC(=O)[C@H]([C@@H](C)O)NC(=O)[C@H](CCN)NC(=O)[C@H](CCN)NC(=O)[C@H](CC(C)C)NC(=O)[C@@H](CC(C)C)NC(=O)[C@H](CCN)NC1=O)[C@@H](C)O (X2-[Dab]T[Dab][Dab][Dab][dL]L[Dab][Dab]T; lactam 4-C)
inactive: [9] | [10] | [6] | [7] | [8] | [2] | [3] | [4] | [5]

C/C(=C(\CCOC(=O)c1ccccc1)SS/C(CCOC(=O)c1ccccc1)=C(/C)N(C=O)Cc1cnc(C)nc1N)N(C=O)Cc1cnc(C)nc1N
inactive: [9] | [10] | [6] | [7] | [8] | [2] | [3] | [4] | [5]

CCCC1C(=O)N2C(N(C)C)=Nc3ccc(C)cc3N2C1=O (stereo not drawn)
inactive: [1] | [10] | [7] | [8] | [2] | [3] | [4] | [5]

CC(NNC(=O)c1ccccc1)c1ccccc1 (stereo not drawn)
inactive: [1] | [6] | [7] | [2] | [3] | [4] | [5]
active: [8] 24.8 µM

CC(=O)O[C@H]1CC[C@@]2(C)C(=CC[C@H]3[C@@H]4CC[C@H](C(C)=O)[C@@]4(C)CC[C@@H]32)C1
inactive: [9] | [10] | [6] | [7] | [8] | [2] | [3] | [4] | [5]

CC(O)[C@@H]1NC(=O)[C@H](Cc2ccccc2)NC(=O)[C@H](C(C)O)NC(=O)[C@H](CCCCN)NC(=O)[C@H](Cc2c[nH]c3ccccc23)NC(=O)[C@H](Cc2ccccc2)NC(=O)[C@H](Cc2ccccc2)NC(=O)[C@H](CC(N)=O)NC(=O)[C@H](CCCCN)NC(=O)[C@@H](NC(=O)CNC(=O)[C@H](C)N)CSSC[C@@H](C(=O)O)NC(=O)[C@H](CO)NC1=O (stereo partly drawn)
inactive: [9] | [10] | [6] | [7] | [8] | [2] | [3] | [4] | [5]

CCN(CC)CCOC(=O)c1ccc(N)cc1Cl
inactive: [1] | [10] | [7] | [8] | [2] | [3] | [4] | [5]

CC[C@@]1(O)C(=O)OCc2c1cc1n(c2=O)Cc2cc3c([N+](=O)[O-])cccc3nc2-1
inactive: [2] | [3] | [4]
active: [1] 0.473 µM | [10] 0.473 µM

CCCCCCCCCCCCCCCC(=O)OC[C@@H](O)[C@H]1OC[C@H](O)[C@H]1O
inactive: [9] | [10] | [6] | [7] | [8] | [2] | [3] | [4]

N[C@H](CC(=O)O)C(=O)O
inactive: [9] | [10] | [6] | [7] | [8] | [2] | [3] | [4] | [5]

Cc1ncc(COP(=O)(O)O)c(CN)c1O
inactive: [1] | [10] | [6] | [2] | [3] | [4] | [5]

CO[C@H]1C[C@@H]2CC[C@@H](C)[C@@](O)(O2)C(=O)C(=O)N2CCCC[C@H]2C(=O)O[C@H]([C@H](C)C[C@@H]2CC[C@@H](OC(=O)C(C)(CO)CO)[C@H](OC)C2)CC(=O)[C@H](C)/C=C(\C)[C@@H](O)[C@@H](OC)C(=O)[C@H](C)C[C@H](C)/C=C/C=C/C=C/1C
inactive: [9] | [10] | [6] | [7] | [8] | [2] | [3] | [4]

Nc1ncnc2c1ncn2CCOCP(=O)(O)O
inactive: [9] | [10] | [6] | [7] | [8] | [2] | [3] | [4] | [5]

O=C1C(=O)c2ncccc2-c2cccnc21
inactive: [6] | [7] | [2] | [3] | [5]
active: [1] 1.68 µM | [8] 26.6 µM

CC(O)[C@H]1CC[C@H]2[C@@H]3CC[C@@H]4C[C@@H](O)CC[C@]4(C)[C@H]3CC[C@]12C (stereo partly drawn)
inactive: [9] | [10] | [6] | [7] | [8] | [2] | [3] | [4] | [5]

Nc1ncnc(Nc2ccc(Cl)cc2)n1
inactive: [1] | [6] | [2] | [3] | [4] | [5]

CCCCCCCCCCCCCCCC(=O)O[C@@H]1[C@@H](O)[C@@H](O)[C@@H]([C@H](NC(=O)[C@@H]2C[C@@H](CCC)CN2C)[C@H](C)Cl)O[C@@H]1SC
inactive: [1] | [6] | [7] | [2] | [3] | [4] | [5]

CCCCCCCCCCCC(=O)OC[C@@H](O)C1OC[C@H](O)[C@H]1O (stereo partly drawn)
inactive: [9] | [10] | [6] | [7] | [8] | [2] | [3] | [4] | [5]

C[C@H](O)[C@H](O)[C@H]1CNc2nc(N)[nH]c(=O)c2N1
inactive: [9] | [10] | [6] | [7] | [8] | [2] | [3] | [5]
active: [4] 12.6 µM [fluorescent]

CNC(=O)[C@H](Cc1c[nH]c2ccccc12)NC(=O)[C@@H](CC(=O)NO)CC(C)C
inactive: [1] | [10] | [7] | [8] | [2] | [3] | [4] | [5]

C[C@@H]1C[C@H]2[C@@H]3CCC4=CC(=O)C=C[C@]4(C)[C@@]3(F)[C@@H](O)C[C@]2(C)[C@@]1(O)C(=O)COC(=O)c1cccc(S(=O)(=O)O)c1
inactive: [1] | [6] | [7] | [2] | [3] | [4] | [5]

CNC(C)CCC=C(C)C (stereo not drawn)
inactive: [9] | [10] | [6] | [7] | [8] | [2] | [3] | [4] | [5]

Cc1ccc(C2(O)CCN(CCCC(=O)c3ccc(F)cc3)CC2)cc1
inactive: [9] | [10] | [6] | [7] | [8] | [2] | [3] | [4] | [5]

COc1ccc2cc([C@H](C)CO)ccc2c1
inactive: [9] | [10] | [6] | [7] | [8] | [2] | [3] | [4] | [5]
